From PubChem BioAssay (NCATS)
Results filed as inconclusive are left out. The source made the active and inactive calls. Unless noted, the call rests on the fitted dose curve; in most records, active means well fitted curve in the direction sought with a large enough effect; inconclusive means small, poorly fitted or top-dose-only effect, or another doubt; inactive means no such curve, though single readings can be large; an effect the other way counts as inactive or inconclusive.

Experiments:
[1] = molecular target: Peroxisome proliferator-activated receptor gamma (Homo sapiens) (UniProt P37231); assay: qHTS assay for small molecule agonists of peroxisome proliferator-activated receptor gamma signaling (AID 588536; active means well fitted curve in the direction sought with a large enough effect in the signal ratio, with a control signal flat, not every such curve was filed as active; the % refers to the signal ratio;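 further: 0% = DMSO basal wells and 100% = rosiglitazone at 2 µM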)
How it was run: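 HEK293 UAS-bla reporter line, 1% charcoal/dextran FBS; titration, 16 h, 37 C; CCF4 loading 2 h RT; fluorescence 460/530 nm. Normalized to rosiglitazone 2 uM = 100%, DMSO = 0%.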

[2] = molecular target: Peroxisome proliferator-activated receptor gamma (Homo sapiens) (UniProt P37231); assay: qHTS assay for small molecule antagonists of peroxisome proliferator-activated receptor gamma signaling (AID 588537; active means well fitted inhibition curve with a large enough effect in the signal ratio, with a control signal flat, not every such curve was filed as active; the % refers to the signal ratio; further: potency means the concentration at half of the fitted maximal effect)
How it was run: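 Step one: plate 3000 HEK293 UAS-bla cells per well in medium with 1% stripped serum and hold 6-6.5 h at 37 C. Step two: add compound and 50 nM agonist for 16 h. Step three: CCF4 loading, fluorescence read.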

[3] = qHTS assay for small molecule agonists of retinoid X receptor alpha signaling (AID 588544; calls by dose curve;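 on activation: 0% = DMSO basal wells and 100% = reference agonist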); details: HEK293T RXRa-UAS-bla, beta-lactamase reporter, 18 h; 530 nm emission
[4] = molecular target: Retinoic acid receptor RXR-alpha (Homo sapiens) (UniProt P19793); assay: as above
[5] = molecular target: Thyroid hormone receptor beta (Homo sapiens) (UniProt P10828); assay: qHTS assay for small molecule agonists of thyroid hormone receptor beta signaling (AID 588545; calls by dose curve;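 further: 0% = DMSO only and 100% = 10 nM T3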)
How it was run: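 Compounds were tested as agonists in TR-UAS-bla-GripTite HEK 293 cells. After 18 hrs at 37 C, CCF4 substrate was added and fluorescence read after 2 hrs at room temperature.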

[6] = qHTS assay for small molecule antagonists of retinoid X receptor alpha signaling (AID 588546; active means well fitted inhibition curve with a large enough effect in the signal ratio, with a control signal flat, not every such curve was filed as active; the % refers to the signal ratio; further: potency means the concentration at half of the fitted maximal effect;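 on max response: cells stimulated with 9-cis-retinoic acid as agonist; on the % scale 0 is the no-effect control and ±100 the full control effect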); details: HEK293T RXRa-UAS-bla, beta-lactamase ratio, antagonist mode; measured here: W530 green channel, cytotoxicity proxy
How it was run: (§1)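 Beta-lactamase reporter inhibition, read as CCF4 fluorescence ratio (ex 405, em 460/530 nm) after 2 h at RT. HEK293T UAS-bla cells, 2500/well, were stimulated with 9-cis-RA at 500 or 100 nM final alongside test compound for 18 h at 37 C.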

[7] = molecular target: Retinoic acid receptor RXR-alpha (Homo sapiens) (UniProt P19793); assay: as above; details: HEK293T RXRa-UAS-bla, beta-lactamase ratio, antagonist mode
How it was run: as §1

[8] = molecular target: Thyroid hormone receptor beta (Homo sapiens) (UniProt P10828); assay: qHTS assay for small molecule antagonists of thyroid hormone receptor beta signaling (AID 588547; active means well fitted inhibition curve with a large enough effect in the signal ratio, with a control signal flat, not every such curve was filed as active; the % refers to the signal ratio;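 further: cells stimulated with 0.4 nM T3 agonist during compound exposure; series mostly up to about 77 µM; on the % scale 0 is the no-effect control and ±100 the full control effect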); details: TR-UAS-bla HEK293, beta-lactamase ratio, antagonist mode, 18 h
How it was run: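 TR-UAS-bla GripTite HEK293 cells in 2% charcoal/dextran FBS medium; compounds 0.59 nM to 92 uM with T3 at 0.4nM final, 18 h at 37 C. Beta-lactamase read by CCF4 fluorescence (460/530 nm); Hill fits gave IC50 and efficacy.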

[9] = qHTS assay for small molecule activators of the p53 signaling pathway (AID 651743; active means well fitted activation curve with a large enough effect in the signal ratio, not every such curve was filed as active; the % refers to the signal ratio; further: potency means the concentration at half of the fitted maximal effect; on activation: series mostly up to about 92 µM; % of control where 0% means no effect); details: HCT-116 p53RE-bla, beta-lactamase FRET ratio, 16 h; activation: stronger effect = higher value
How it was run: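 HCT-116 p53RE-bla, 4,000 cells/well; 5 h settle; cpd/DMSO 16 h, 37 C; LiveBLAzer B/G 2 h RT; fluorescence intensity.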

[10] = qHTS assay for small molecule activators of the nuclear factor-kappa B (NF-kB) signaling pathway (AID 651749; active means well fitted activation curve with a large enough effect in the signal ratio; the % refers to the signal ratio; further: series mostly up to about 77 µM; % of control where 0% means no effect); details: NF-kB-bla ME-180 cells, beta-lactamase FRET ratio, 16 h; activation: stronger effect = higher value
How it was run: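 Incubation lasted 16 hr at 37C in 5% CO2 after 23 nL compound addition to ME-180 NF-kB-bla cells. Activation appears as beta-lactamase-mediated FRET loss.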

[11] = qHTS assay for environmental chemicals that activate the Aryl hydrocarbon Receptor (AhR) signaling pathway (AID 651777); details: 1A2-DRE human hepatoma cells, luciferase, 24 h; activation: stronger effect = higher value; further: % of control where 0% means no effect; nearly all actives have a fitted effect of over 15% in size
How it was run: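 Luminescence read-out: One-Glo added for 30 min at RT after 24 hr compound treatment (37 C, 5% CO2) of human hepatoma cells expressing a DRE/CYP1A2 promoter–luciferase reporter; increased signal indicates AhR activation.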

[12] = molecular target: Peroxisome proliferator-activated receptor alpha (Homo sapiens) (UniProt Q07869); assay: qHTS assay for small molecule agonists of the peroxisome proliferator-activated receptor alpha (PPARalpha) signaling pathway (AID 651778); details: PathHunter PPARalpha complementation, chemiluminescence, 6 h; max response: stronger effect = higher value; further: % of control where 0% means no effect
How it was run: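 Enzyme-fragment complementation assay in which ligand-bound PPARalpha translocates and forms an active enzyme that generates chemiluminescence. Cells were plated overnight, exposed to compound for 6 hr at 37 C, and then given detection reagent for 60 min at room temperature.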

[13] = qHTS assay for small molecule agonists of the antioxidant response element (ARE) signaling pathway measured by Nrf2-dependant transcriptional activity - cell viability counter screen (AID 720653; active means well fitted curve in the direction sought with a large enough effect in the repeat runs; an effect the other way counts as inactive or inconclusive; further: on the % scale 0 is the no-effect control and ±100 the full control effect); details: ARE-bla HepG2 viability, CellTiter-Glo ATP luminescence, 16 h; max response: stronger effect = lower value
How it was run: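 ARE-bla HepG2 cells treated with compounds for 16 h at 37C; this counter screen measures viability as intracellular ATP by CellTiter-Glo luminescence after 30 min at room temperature.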

[14] = qHTS assay for cell viability of HEK293 cells (AID 743288); details: ATP luminescence (CellTiter-Glo), 18 h; max response: stronger effect = lower value; further: nearly all actives have a fitted effect of over 50% in size; further: potency means the concentration at half of the fitted maximal effect
How it was run: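 HEK293 parental, 2,000 cells/well; ≥5 h pre-incubation 37 C; pintool compound addition; 18 h, 37 C; CellTiter-Glo 30 min RT; luminescence read.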

[15] = qHTS assay for cell viability of the p53RE-bla HCT-116 cell line (AID 743292); further: nearly all actives have a fitted effect of over 55% in size; further: potency means the concentration at half of the fitted maximal effect
How it was run: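 Luminescent ATP quantitation (CellTiter-Glo) served as the viability read-out; reagent was added after 16 h compound exposure at 37 C and read after 30 min at room temperature. Cells: p53RE-bla HCT-116, 4,000 per well.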

[16] = molecular target: Peroxisome proliferator-activated receptor delta (Homo sapiens) (UniProt Q03181); assay: qHTS assay for small molecule agonists of peroxisome proliferator-activated receptor delta signaling (AID 588534; calls by dose curve;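 further: 0% = DMSO basal wells and 100% = positive control agonist at 10 µM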)
How it was run: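 Cell-based beta-lactamase reporter assay run in agonist mode: cells seeded and incubated 5 hrs at 37 C, compounds added and incubated 18 hrs at 37 C. CCF4 dye fluorescence read after 2 hrs at RT; EC50 and efficacy from Hill fits.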

[17] = molecular target: Voltage-gated inwardly rectifying potassium channel KCNH2 (Homo sapiens) (UniProt Q12809); assay: qHTS Assay for Small Molecule Inhibitors of the Human hERG Channel Activity (AID 588834);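 further: top concentration of the series differs between compounds; on the % scale 0 is the no-effect control and ±100 the full control effect; lower thallium flux fluorescence means stronger hERG block; nearly all actives have a fitted effect of over 50% in size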
How it was run: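 hERG-BacMam U2OS, 2000 cells/well; 0.7X FluxOR loading 1 hr RT dark; cpd ~10 min 37 °C; stim buffer; FDSS fluorescence 2 min @ 1 s; AC50 Hill fit.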

[18] = S16 Schwann cell PMP22 intronic element firefly luciferase assay (AID 624032);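 further: series mostly up to about 58 µM; plate controls were DMSO for no effect and PTC124 positive control mean for full effect; nearly all actives have a fitted effect of over 30% in size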
How it was run: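 Rat S16 Schwann cells stably carrying firefly luciferase driven by a PMP22 intronic element, in 10% FBS, treated 24 h at 37 C. ONE-Glo luminescence normalized to PTC124 control and DMSO (0%); curves classed by r2, magnitude and activity.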

[19] = molecular target: Luciferin 4-monooxygenase (Photinus pyralis) (UniProt P08659); assay: Biochemical firefly luciferase enzyme assay for NPC (AID 624030); further: potency means the concentration at half of the fitted maximal effect; nearly all actives have a fitted effect of over 70% in size
How it was run: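 Purified P. pyralis luciferase at 10 nM in 50 mM Tris Acetate (final), luminescence read within 5 minutes of enzyme addition to compounds. Activity normalised to PTC124 versus DMSO; concentration-response curves classed by r2, magnitude and activity.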

[20] = qHTS assay for small molecule agonists of the antioxidant response element (ARE) signaling pathway (AID 651741; active means well fitted activation curve with a large enough effect in the signal ratio; the % refers to the signal ratio; further: potency means the concentration at half of the fitted maximal effect; on activation: % of control where 0% means no effect)
How it was run: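 HepG2 ARE-bla cells plated at 2,000 cells/well and incubated 5 h at 37 C/5% CO2 received 23 nL compound in DMSO. After 16 h at 37 C, LiveBLAzer B/G FRET substrate was applied for 2 h at room temperature and fluorescence read.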

[21] = qHTS assay for small molecule antagonists of peroxisome proliferator-activated receptor delta signaling (AID 588535; active means well fitted inhibition curve with a large enough effect in the signal ratio, with a control signal flat, not every such curve was filed as active; the % refers to the signal ratio;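 on max response: cells co-treated with a PPAR-delta agonist as stimulator during compound exposure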); details: HEK293T PPARd-UAS-bla, beta-lactamase FRET ratio, 18 h; 460 nm channel
How it was run: (§2)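 Cells were seeded at 4000 per well in assay medium containing 2% charcoal/dextran FBS and held 5 hrs at 37 C. Compounds were then added for 18 hrs. CCF4 substrate was applied for 2 hrs at room temperature before fluorescence reading.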

[22] = molecular target: Peroxisome proliferator-activated receptor delta (Homo sapiens) (UniProt Q03181); assay: as above
How it was run: as §2

[23] = molecular target: Vitamin D3 receptor (Homo sapiens) (UniProt P11473); assay: qHTS assay for small molecule antagonists of vitamin D receptor signaling (AID 588541; calls by dose curve;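 further: receptor activated by calcitriol during compound treatment; series mostly up to about 77 µM; on the % scale 0 is the no-effect control and ±100 the full control effect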)
How it was run: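 VDR-UAS-bla HEK293T cells in 2% charcoal-stripped FBS were stimulated with 1-alpha,25-dihydroxyvitamin D3 (3 nM final) plus compound for 16 h at 37 C. The beta-lactamase CCF4 readout was normalized to 50 nM agonist and DMSO, and Hill fits gave IC50.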

[24] = molecular target: Vitamin D3 receptor (Homo sapiens) (UniProt P11473); assay: qHTS assay for small molecule agonists of vitamin D receptor signaling (AID 588543; calls by dose curve;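 further: 0% = DMSO basal and 100% = reference agonist control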)
How it was run: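 Reporter cells (HEK293T, VDR-UAS-bla) were seeded in medium with 2% charcoal-stripped serum and incubated 5 h, then compounds in concentration series were added for 16 h at 37 °C. Stimulation was scaled between DMSO basal and 50 nM 1α,25-dihydroxyvitamin D3.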

[25] = qHTS assay for small molecule agonists of the antioxidant response element (ARE) signaling pathway measured by Nrf2-dependant transcriptional activity (AID 720636; active means well fitted curve in the direction sought with a large enough effect in the repeat runs; an effect the other way counts as inactive or inconclusive;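 further: HepG2 cells with an ARE-driven luciferase reporter; % of control where 0% means no effect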)
How it was run: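 HepG2 ARE-luc reporter line, 1% dialyzed FBS; 6 hr attachment at 37 C, compound pinned in, 16 hr at 37 C/5% CO2; ONE-Glo, 30 min RT, luminescence read.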

[26] = molecular target: Nuclear receptor subfamily 1 group I member 2 (Rattus norvegicus) (UniProt Q9R1A7); assay: qHTS assay for small molecule activators of the rat pregnane X receptor (rPXR) signaling pathway (AID 651751; call rule not given here; further: 0% is about no effect); details: rPXR reporter cells, luciferase (One-Glo), 24 h
[27] = qHTS assay for small molecule activators of the human pregnane X receptor (PXR) signaling pathway (AID 720659; call rule not given here; further: 0% is about no effect)

Sequence of Peroxisome proliferator-activated receptor delta (Homo sapiens) (Q03181 whole entry, looked up): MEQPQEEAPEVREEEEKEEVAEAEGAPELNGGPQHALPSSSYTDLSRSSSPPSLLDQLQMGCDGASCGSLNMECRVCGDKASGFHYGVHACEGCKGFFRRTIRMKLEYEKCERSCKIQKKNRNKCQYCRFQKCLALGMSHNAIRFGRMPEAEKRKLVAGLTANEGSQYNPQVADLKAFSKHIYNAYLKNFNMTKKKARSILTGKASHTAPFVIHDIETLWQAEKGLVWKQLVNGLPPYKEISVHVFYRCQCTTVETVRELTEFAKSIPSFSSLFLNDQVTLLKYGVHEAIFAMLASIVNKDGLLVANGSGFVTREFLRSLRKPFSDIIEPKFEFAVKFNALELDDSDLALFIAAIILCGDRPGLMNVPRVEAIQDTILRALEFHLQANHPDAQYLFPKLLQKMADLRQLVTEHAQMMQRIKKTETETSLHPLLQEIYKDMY
Sequence of Peroxisome proliferator-activated receptor alpha (Homo sapiens) (Q07869 whole entry, looked up, the tested form may be a part): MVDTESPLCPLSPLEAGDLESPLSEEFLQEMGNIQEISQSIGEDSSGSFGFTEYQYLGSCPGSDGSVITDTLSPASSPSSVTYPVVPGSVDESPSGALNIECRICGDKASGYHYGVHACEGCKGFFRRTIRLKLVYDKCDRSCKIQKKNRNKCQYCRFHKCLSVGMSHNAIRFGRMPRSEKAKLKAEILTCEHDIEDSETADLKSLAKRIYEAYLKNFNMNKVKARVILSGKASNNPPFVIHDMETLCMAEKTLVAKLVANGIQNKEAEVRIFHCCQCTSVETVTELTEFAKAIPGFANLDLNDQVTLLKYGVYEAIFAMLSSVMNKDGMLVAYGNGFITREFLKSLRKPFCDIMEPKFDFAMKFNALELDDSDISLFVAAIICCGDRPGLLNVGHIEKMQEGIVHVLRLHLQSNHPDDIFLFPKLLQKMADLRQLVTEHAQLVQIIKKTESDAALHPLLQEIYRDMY
Sequence of Peroxisome proliferator-activated receptor gamma (Homo sapiens) (P37231 whole entry, looked up): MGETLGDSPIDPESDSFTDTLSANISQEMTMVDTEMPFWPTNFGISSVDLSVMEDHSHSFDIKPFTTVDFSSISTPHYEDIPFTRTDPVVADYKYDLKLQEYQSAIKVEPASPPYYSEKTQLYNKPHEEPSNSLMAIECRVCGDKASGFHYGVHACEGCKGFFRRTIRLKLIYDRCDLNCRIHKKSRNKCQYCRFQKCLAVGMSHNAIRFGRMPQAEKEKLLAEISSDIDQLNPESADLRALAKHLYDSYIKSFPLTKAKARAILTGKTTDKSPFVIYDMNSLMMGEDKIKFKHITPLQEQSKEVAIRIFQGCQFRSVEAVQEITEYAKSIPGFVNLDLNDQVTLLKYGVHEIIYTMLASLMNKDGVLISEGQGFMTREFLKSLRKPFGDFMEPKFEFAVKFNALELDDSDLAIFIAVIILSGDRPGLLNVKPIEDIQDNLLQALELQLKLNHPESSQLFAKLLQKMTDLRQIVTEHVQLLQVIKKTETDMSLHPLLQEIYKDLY
Sequence of Voltage-gated inwardly rectifying potassium channel KCNH2 (Homo sapiens) (Q12809 whole entry, looked up): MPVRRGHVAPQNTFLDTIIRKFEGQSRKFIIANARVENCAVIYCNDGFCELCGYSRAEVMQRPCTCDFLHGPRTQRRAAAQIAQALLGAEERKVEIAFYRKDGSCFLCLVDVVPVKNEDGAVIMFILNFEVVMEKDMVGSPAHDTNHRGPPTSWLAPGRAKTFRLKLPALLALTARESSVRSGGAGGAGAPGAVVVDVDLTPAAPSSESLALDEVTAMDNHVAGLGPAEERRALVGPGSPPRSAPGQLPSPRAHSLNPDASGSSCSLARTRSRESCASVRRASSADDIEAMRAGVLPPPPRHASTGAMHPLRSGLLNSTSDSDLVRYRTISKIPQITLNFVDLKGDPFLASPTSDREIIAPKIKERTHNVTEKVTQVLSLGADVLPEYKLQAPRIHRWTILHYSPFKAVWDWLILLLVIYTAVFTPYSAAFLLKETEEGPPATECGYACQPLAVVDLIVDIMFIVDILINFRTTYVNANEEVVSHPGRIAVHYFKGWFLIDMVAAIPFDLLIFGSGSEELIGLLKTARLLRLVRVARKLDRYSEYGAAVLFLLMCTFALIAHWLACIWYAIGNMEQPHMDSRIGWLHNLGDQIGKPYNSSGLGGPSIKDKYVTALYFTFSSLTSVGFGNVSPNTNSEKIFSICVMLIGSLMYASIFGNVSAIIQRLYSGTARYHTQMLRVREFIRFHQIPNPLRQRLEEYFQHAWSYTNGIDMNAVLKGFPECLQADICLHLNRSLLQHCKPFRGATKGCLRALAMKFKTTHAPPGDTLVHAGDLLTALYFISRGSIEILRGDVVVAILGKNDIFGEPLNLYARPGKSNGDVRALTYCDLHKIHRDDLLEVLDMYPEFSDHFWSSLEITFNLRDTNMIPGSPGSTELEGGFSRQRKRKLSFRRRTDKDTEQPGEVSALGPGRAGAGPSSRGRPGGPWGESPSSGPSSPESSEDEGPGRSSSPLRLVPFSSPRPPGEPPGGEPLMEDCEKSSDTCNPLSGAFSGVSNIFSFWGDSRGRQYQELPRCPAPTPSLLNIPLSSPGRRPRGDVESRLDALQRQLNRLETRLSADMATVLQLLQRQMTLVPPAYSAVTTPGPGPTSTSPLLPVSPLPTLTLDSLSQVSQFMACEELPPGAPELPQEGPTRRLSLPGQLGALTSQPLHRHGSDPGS
Sequence of Thyroid hormone receptor beta (Homo sapiens) (P10828 whole entry, looked up): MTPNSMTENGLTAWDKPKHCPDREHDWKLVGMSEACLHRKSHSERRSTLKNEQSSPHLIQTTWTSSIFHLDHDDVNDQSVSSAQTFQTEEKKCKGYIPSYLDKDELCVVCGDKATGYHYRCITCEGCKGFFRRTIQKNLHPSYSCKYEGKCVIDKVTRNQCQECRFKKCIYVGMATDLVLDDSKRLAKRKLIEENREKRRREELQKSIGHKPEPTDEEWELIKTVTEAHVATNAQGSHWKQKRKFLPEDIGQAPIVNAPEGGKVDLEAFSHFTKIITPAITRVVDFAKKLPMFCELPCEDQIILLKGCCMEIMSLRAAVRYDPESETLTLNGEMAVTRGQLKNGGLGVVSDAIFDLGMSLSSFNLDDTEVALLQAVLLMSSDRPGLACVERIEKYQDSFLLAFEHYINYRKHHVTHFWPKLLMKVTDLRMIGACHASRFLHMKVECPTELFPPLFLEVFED
Sequence of Nuclear receptor subfamily 1 group I member 2 (Rattus norvegicus) (Q9R1A7 whole entry, looked up): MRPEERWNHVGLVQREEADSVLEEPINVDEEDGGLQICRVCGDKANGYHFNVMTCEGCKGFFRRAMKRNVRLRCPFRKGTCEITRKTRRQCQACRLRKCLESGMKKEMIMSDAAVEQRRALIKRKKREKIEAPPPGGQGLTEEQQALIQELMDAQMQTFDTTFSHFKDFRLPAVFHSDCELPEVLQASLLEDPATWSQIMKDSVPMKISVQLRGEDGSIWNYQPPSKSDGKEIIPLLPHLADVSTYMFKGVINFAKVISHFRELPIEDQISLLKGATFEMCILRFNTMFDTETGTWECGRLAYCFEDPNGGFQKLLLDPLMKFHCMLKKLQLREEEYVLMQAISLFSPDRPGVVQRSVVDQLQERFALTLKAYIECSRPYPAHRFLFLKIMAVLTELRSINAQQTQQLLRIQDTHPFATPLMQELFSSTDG
Sequence of Retinoic acid receptor RXR-alpha (Homo sapiens) (P19793 whole entry, looked up): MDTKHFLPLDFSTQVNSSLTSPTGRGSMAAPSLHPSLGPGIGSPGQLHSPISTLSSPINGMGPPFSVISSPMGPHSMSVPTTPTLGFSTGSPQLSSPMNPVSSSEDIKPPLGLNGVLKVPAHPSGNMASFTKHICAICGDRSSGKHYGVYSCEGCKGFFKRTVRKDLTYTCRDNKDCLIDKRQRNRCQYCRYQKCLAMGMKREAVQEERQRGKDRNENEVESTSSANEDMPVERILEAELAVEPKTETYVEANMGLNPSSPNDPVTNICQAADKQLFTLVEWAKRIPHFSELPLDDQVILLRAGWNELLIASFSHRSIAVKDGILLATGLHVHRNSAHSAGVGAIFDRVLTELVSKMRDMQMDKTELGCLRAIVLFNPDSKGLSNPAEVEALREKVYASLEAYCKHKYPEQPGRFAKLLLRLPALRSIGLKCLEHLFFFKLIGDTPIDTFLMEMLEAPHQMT
Sequence of Vitamin D3 receptor (Homo sapiens) (P11473 whole entry, looked up): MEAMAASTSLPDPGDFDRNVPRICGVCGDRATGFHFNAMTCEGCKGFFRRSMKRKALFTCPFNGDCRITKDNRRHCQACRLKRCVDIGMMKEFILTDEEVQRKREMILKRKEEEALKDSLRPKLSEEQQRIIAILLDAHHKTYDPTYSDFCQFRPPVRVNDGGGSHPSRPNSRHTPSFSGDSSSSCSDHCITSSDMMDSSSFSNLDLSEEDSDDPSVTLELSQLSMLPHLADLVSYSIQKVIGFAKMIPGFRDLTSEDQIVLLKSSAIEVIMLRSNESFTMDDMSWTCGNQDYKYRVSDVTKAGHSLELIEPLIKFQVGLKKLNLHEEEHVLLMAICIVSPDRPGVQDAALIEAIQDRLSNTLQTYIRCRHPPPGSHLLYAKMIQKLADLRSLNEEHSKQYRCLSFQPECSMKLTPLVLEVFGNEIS
Sequence of Luciferin 4-monooxygenase (Photinus pyralis) (P08659 whole entry, looked up): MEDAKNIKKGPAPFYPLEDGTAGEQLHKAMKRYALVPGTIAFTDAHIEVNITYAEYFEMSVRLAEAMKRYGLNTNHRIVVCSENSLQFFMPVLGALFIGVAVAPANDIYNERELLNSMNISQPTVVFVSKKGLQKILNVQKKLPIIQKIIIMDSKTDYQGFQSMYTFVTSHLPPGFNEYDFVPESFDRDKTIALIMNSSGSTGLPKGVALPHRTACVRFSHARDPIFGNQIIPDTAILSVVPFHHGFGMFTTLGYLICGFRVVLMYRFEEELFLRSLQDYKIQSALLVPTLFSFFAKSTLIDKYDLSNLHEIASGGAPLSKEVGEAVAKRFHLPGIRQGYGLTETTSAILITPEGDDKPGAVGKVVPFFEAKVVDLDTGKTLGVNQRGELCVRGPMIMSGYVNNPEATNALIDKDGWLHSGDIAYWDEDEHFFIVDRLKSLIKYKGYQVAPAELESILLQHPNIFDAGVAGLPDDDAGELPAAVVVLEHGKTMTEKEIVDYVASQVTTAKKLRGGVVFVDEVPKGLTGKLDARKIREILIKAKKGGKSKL

CC(C)NC(=O)N1CC(=O)N(c2cc(Cl)cc(Cl)c2)C1=O
21.2%: max response [3]
inactive: Potency [1] | Potency [4] | Potency [5] | max response [7] -6.64% | activity change % (negative = inhibition) [8] 4.77% | activation [9] -1.23% | activation [10] -3.11% | activation [11] 14.5% | max response [12] 0.394% | max response [13] 1.07% | max response [14] -6.95% | Potency [15]
active: Potency [2] 44.7 µM
11.6%: max response [6]

CN(C)CCCCCCN(C)C
inactive: outcome [16] | Potency [17] | Potency [18]

NCCN
inactive: outcome [16] | Potency [17]

CN(C)CCCNCCCN
inactive: outcome [16]

CCNS(=O)(=O)c1ccc(C)cc1
inactive: outcome [16]

[O-][N+](=Nc1ccccc1)c1ccccc1
inactive: outcome [16] | Potency [17] | Potency [18]
active: Potency [19] 12.8 µM | Potency [20] 37.6 µM

C[C@H]1C[C@H]2[C@@H]3CCC4=CC(=O)C=C[C@]4(C)[C@@]3(F)[C@@H](O)C[C@]2(C)[C@@]1(O)C(=O)CO
inactive: outcome [16]

CC(=NC#N)N(C)Cc1ccc(Cl)nc1
-1.52%: max response [6]
inactive: outcome [16] | Potency [22] | Potency [1] | Potency [2] | Potency [23] | outcome [24] | Potency [4] | max response [7] -19.1% | activity change % (negative = inhibition) [8] -1.79% | Potency [20] | activation [9] -5.43% | activation [10] -0.278% | activation [11] 0.519% | max response [12] -1.88% | Potency [25] | max response [13] -5.31% | max response [14] -11.8% | max response [26] 2.55% | outcome [27]
-1.69%: max response [3]
24.8%: max response [21]

CC(C)S
inactive: outcome [16]

CCOP(=O)(SC(C)CC)N1CCSC1=O (configuration not stated)
-8.5%: max response [6]
inactive: Potency [1] | Potency [2] | outcome [24] | max response [7] 14.8% | activation [11] -0.193% | max response [12] 1.22% | Potency [25] | max response [13] 14.1% | max response [14] 6.21%

O=C(O)c1ccccc1Cl
inactive: outcome [16]

N#CC(Br)(Br)C(N)=O
inactive: outcome [24] | Potency [4] | activation [11] -0.328% | max response [12] -5.1% | Potency [25] | Potency [15] | outcome [27]
6.67%: max response [3]

Oc1ccc(C(c2ccc(O)cc2)(C(F)(F)F)C(F)(F)F)cc1
-38.3%: max response [21]
inactive: outcome [16] | Potency [22] | Potency [23] | outcome [24] | Potency [5] | activation [9] 22.5% | activation [10] -2.42% | activation [11] 0.672% | max response [12] -3.57% | Potency [25] | max response [13] -1.13% | max response [14] -18.6% | Potency [15] | max response [26] 0.831%
active: Potency [20] 48.6 µM

CCOCn1c(-c2ccc(Cl)cc2)c(C#N)c(Br)c1C(F)(F)F
inactive: Potency [5] | activation [11] -4.34% | max response [12] 14.2% | Potency [25] | outcome [27]
active: Potency [2] 39.8 µM | Potency [7] 2.24 µM | Potency [14] 7.94 µM | Potency [15] 6.31 µM
0.12%: max response [6]

CON=C(C(=O)OC)c1ccccc1CO/N=C(\C)c1cccc(C(F)(F)F)c1
active: Potency [2] 35.5 µM | Potency [20] 8.63 µM | Potency [9] 5.01 µM
inactive: outcome [24] | Potency [5] | activation [10] 3.5% | max response [12] 3.69% | Potency [25] | Potency [15] | max response [26] -14.4%

Nc1ccc([N+](=O)[O-])c(N)c1
inactive: outcome [16]
